Each structure is given as a SMILES string. The source made the active and inactive calls. The calls were made as follows: active = hit-call score of the fitted dose curve at least 0.9, where 1 is the maximum; inactive = score below 0.9.

For the experiment, the target named is human Angiotensin Receptor AT2 Antagonism, AGTR2 (gene 186) (UniProt P50052). Description: ERF_TW_GPCR_hAGTR2: Eurofins (ERF) G Protein-Coupled Receptor (GPCR) Radioligand Binding LeadHunter Assay for human Angiotensin Receptor AT2 Antagonism. The method, then: ERF_TW_GPCR_hAGTR2 is a biochemical, single-readout assay that uses extracted gene-proteins in a cell-free assay. Measurements were taken 3 hour after chemical dosing in a 96-well plate. See AT2 Human Angiotensin GPCR Binding (Agonist Radioligand) Assay, Panlabs.ERF_TW_GPCR_hAGTR2 is an assay component calculated from the ERF_TW_GPCR_hAGTR2 assay. It is designed to measure radioligand binding using a type of binding reporter as detected by scintillation counting with radiometry technology.Data from the assay component ERF_TW_GPCR_hAGTR2 was analyzed at the assay endpoint, ERF_TW_GPCR_hAGTR2, in the positive analysis fitting direction relative to DMSO as the negative control and baseline of activity. Using a type of binding reporter, gain-of-signal activity can be used to understand changes in radioligand binding as they relate to gene AGTR2. To generalize the intended target to other relatable targets, this assay endpoint is annotated to the gpcr intended target family, where the subfamily is angiotensin.
human Angiotensin Receptor AT2 Antagonism, AGTR2 (gene 186), sequence (P50052 whole entry, looked up): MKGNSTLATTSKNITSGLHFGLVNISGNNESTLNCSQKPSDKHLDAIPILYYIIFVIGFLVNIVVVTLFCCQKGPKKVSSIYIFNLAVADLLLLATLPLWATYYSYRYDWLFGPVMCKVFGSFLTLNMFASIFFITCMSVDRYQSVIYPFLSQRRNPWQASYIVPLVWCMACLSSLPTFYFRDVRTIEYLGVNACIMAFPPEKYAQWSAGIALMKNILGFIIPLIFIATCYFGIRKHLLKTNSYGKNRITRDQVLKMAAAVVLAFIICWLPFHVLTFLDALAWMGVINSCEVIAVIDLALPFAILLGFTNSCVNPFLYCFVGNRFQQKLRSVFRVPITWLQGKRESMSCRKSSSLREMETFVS
Human recombinant angiotensin AT2 receptors expressed in CHO-K1 cells are used in modified Tris-HCl buffer pH 7.4. A 2.4 ug aliquot is incubated with 0.05 nM [125I] CGP-42112A for 3 hours at 37C. Non-specific binding is estimated in the presence of 10 uM (Sar1, Ile8)-Angiotensin II. Membranes are filtered and washed, the filters are then counted to determine [125I] […]
For orientation: AC50 means the midpoint of the concentration-response curve, whichever way the signal moves. With `O=C(/C=C/c1ccc(O)cc1)CC(=O)/C=C/c1ccc(O)cc1`, the AC50 is 1750 nM (active).

(Values after PubChem BioAssay AID2284147 (EPA ToxCast).)
